About 83,000 compounds went through this panel and 20% of them were active in at least one assay; those are over-represented in the sample as a whole.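 Note: values are percent growth. 100 is the growth of untreated cells, values between 100 and 0 indicate rising inhibition; between -100 and 0 indicates cell death.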 A number with no mark means an inactive call. Activity calls are given as the source filed them. Rule for the calls: active = growth percent below 10; inactive = the rest.

The subject of the assay is HL-60(TB) leukemia. Put plainly: NCI-60 one-dose screen, 48 h (100 = growth as untreated, 0 = no growth, -100 = all killed). The note with it: 10 µM unless noted.
Consider `CC(C)c1ccc(C(=O)Nc2sc3c(CN(C)C)c(O)ccc3c2C(N)=O)cc1`, for which the growth is 24.2%. With `CCCCC[C@H]1C/C=C2/C(=O)C=C[C@@H]2C/C=C\CCCC(=O)O1` the figure was 4.48% (active). To `O=[N+]([O-])c1ccc(-c2cn3nc(-c4c[nH]c5ccccc45)sc3n2)cc1` belongs 95.3%; to `Cc1ccc2nc(N)nnc2c1`, 125%; to `COc1ccc(-c2nc3ccccn3c2-c2nc3ccc(Cl)cc3[nH]2)cc1`, 74.8%.

In the case of `C[C@H]1[C@H](C)CC[C@]2(COC(=O)CCC(=O)O)CC[C@]3(C)C(=CC[C@@H]4[C@@]5(C)CCCNC(C)(C)[C@@H]5CC[C@]43C)[C@H]12`, the growth was 49.3% [100 µM]. For the compound `NC1=CC(=O)C(=O)c2ccccc21`, the growth was 39.2%. With `CCCCC(O)Cn1ncc(C(=O)OCC)c1NC(=O)NCc1ccccc1C(F)(F)F` (stereo not given) the figure was 76.3%; with `CCOC(=O)C(=CCC(C)C)C(=O)OCC`, 40.5%.

As for `CN(C)c1ccc2cc(-c3nc4ccccc4s3)c(N)nc2c1`, the growth was 0.561% (active). To `O=C(O)CSCSCC(=O)O` belongs 98.5%; to `CCN(CC)c1ccc(CNc2cc(C)nc3ccccc23)cc1`, 81.1%. In the case of `COc1cc(Nc2ncccc2/C=C/C(=O)c2cc(OC)c(OC)c(OC)c2)cc(OC)c1OC`, the growth was 73.1%. With `COc1ccc(C2C(c3nn[nH]n3)=C(N)Oc3c2ccc2ccccc32)cc1` (stereo not given) the figure was 31.9%; with `O=C(Nc1cccc(-n2cc(-c3ccncc3)c(-c3ccc(O)c(Cl)c3)n2)c1)c1ccc(Cl)c(Cl)c1`, 33.9%; with `COc1cccc(-c2nn(-c3ccccc3)cc2-c2ccnc(N3CCOCC3)c2)c1`, 44.9%. To `COc1ccc2c(c1)C=CC(C#N)N2C(=O)c1ccccc1` (stereo not given) belongs -24.7% (active); to `COc1cc([N+](=O)[O-])c2ncccc2c1O`, 72.1%. To `O=C1/C(=C/c2ccccc2)CN(C(=O)CCN2CCC(=NO)CC2)C/C1=C\c1ccccc1` belongs 5.03% (active); to `COc1ccc(Cn2c(Br)c3c(c2Br)-c2nc(N)sc2CC3)cc1`, -16% (active); to `Cc1cc(O)ccc1Sc1ccccc1[N+](=O)[O-]`, 115%.

For the compound `CC(C)(C)c1cc(O)c(O)c(C(C)(C)C)c1`, the growth is 4.04% (active). To `CN(C)c1ccc(/C=C\C2=[N+](C)c3ccccc3C2(C)C)cc1` belongs 22.9%; to `C=CCN1C(=O)/C(=c2\sc3n(c2=O)NC2C(N=3)N(CC)C(=O)N2CC)c2ccccc21` (stereo not given), -12.6% (active). With `O=C1Nc2ccc(F)cc2/C1=N/c1nnc(Sc2ccccc2)s1` the figure was 49.6%; with `O=C(CSc1nccc(Nc2ccc(S(=O)(=O)Nc3nccs3)cc2)n1)c1ccc(C(F)(F)F)cc1`, 103%.

With `Cc1c(C(=O)Nc2nc(-c3ccccc3)cs2)nnn1-c1cccc2ccccc12`, the growth is 54.4% [50 µM]. For the compound `O=C1Nc2cc(-c3ccc(O)cc3)ccc2/C1=C/c1ccc[nH]1`, the growth was -8.12% (active). With `COc1ccc(CNC(=O)C(O)C(Cc2ccccc2)NC(=O)c2[nH]c3ccccc3c(=O)c2C)cc1OC` (stereo not given) the figure was 97.3%; with `O=C1c2ccccc2C(=O)C1c1ccc(Br)cc1`, 105%; with `CC1CCC(C(C)C)C(NNC(N)=O)C1` (stereo not given), 108%. To `O=NN(CCCl)C(=O)NCc1ccc(-c2ccc(CNC(=O)N(CCCl)N=O)cc2)cc1` belongs 88.6%; to `CCOC(=O)c1ccc2nc(-c3c(C)nn(-c4ccccc4)c3N3CCOCC3)[nH]c2c1`, 95.4%; to `CCCOC(=O)N[C@H]1CCc2c(Cl)c(OC)c(OC)c(OC)c2-c2ccc(SC)c(=O)cc21`, -36% (active). With `COc1ccc(/C=c2\c(=O)n(-c3ccccc3)c3nn4c(n23)=NNC42CCCCC2)cc1` the figure was 110%.

On to `O=S(=O)(NCCCNc1cc(-c2cn(-c3ccccc3)nc2-c2cccc(O)c2)ccn1)c1ccc(C(F)(F)F)cc1`, for which the growth was 25%. To `COc1cc2c(cc1OCCCN1CCN(CCCOc3cc4c(cc3OC)C(=O)N3CCC[C@H]3C=N4)CC1)C=CC(C)(C)O2` belongs 10.2%.

For `O=S(=O)(NCCCNc1nccc(-c2c(-c3cccc(F)c3)nc3occn23)n1)c1cccc2ccccc12`, the growth is -26.8% (active). With `CC1(C)N=C(N)N=C(N)N1c1cccc(CN)c1` the figure was 86.8%. Turning to `O=C(Nc1cccc([N+](=O)[O-])c1)c1ccc2ccccc2c1O`, the growth was 39.4%.

The record behind these values is PubChem BioAssay (NCI).
